Sampled rows, rich in hits. Any-hit rate of the full collection: about 7.4%.
Rab9 promoter act – Rab9 promoter activation; Huh7 Rab9 promoter-luciferase reporter, luminescence, 24 h; Potency, µM (series often up to 9.22 µM), most hits filed as activators; 320,000 tested, 2.8% active; also: nearly all actives have a fitted effect of over 60% in size
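Huh7 reporter line, Rab9 promoter upstream of luciferase. Compound exposure 24 h at 37 °C in reduced-serum medium with 10% FBS. Read-out: luminescence.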
SMN2 splice enh – increases expression of the SMN2 splice variant | HEK293 SMN2-luciferase splicing reporter, luminescence, 30-36 h | Potency, µM (doses to about 46.1 µM), hits mostly activators | 210,000 tested, 2.8% active | AID 1458; also: nearly all actives have a fitted effect of over 55% in size
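qHTS luciferase splicing reporter: luminescence rises when SMN2 exon 7 is included in transfected HEK293 cells. Compound exposure lasted 30-36 h at 37C, with 4.5 mM final sodium butyrate as control, followed by a ONE-Glo read.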
NPC1 prom act – activates the NPC1 promoter; Huh7 NPC1 promoter luciferase reporter, 24 h; Potency, µM (doses to about 9.22 µM), usual class: activators; 320,000 tested, 2.4% active; AID 485313; also: nearly all actives have a fitted effect of over 60% in size
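Cells: Huh7 expressing luciferase under the NPC1 promoter, 1500/well. Seeded 2 h, compound added, incubated 24 h at 37 °C. Luciferase reagent, 10 min ambient, then luminescence.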
ELG1 genotoxic – induces genotoxicity in HEK293T cells with luciferase-tagged ELG1; HEK293T ELG1-luciferase reporter, luminescence, 16 h; Potency, µM (top dose mostly 46 µM), hits mostly activators; 330,000 tested, 1.3% active; AID 504466; also: nearly all actives have a fitted effect of over 60% in size
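Screening used a luciferase reporter fused to human ELG1 in HEK293T cells. Luminescence was read on a CCD plate imager after 16 hr exposure and 30 min ONE-Glo incubation.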
FLuc counter – firefly luciferase modulation, counter-screen for miR-21 project | P08659 | purified FLuc, Km substrates, luminescence inhibition | Potency, µM (titrated, usually from 57.5 µM), most hits filed as inhibitors | 360,000 tested, 6.9% active; also: nearly all actives have a fitted effect of over 55% in size
Target sequence (P08659 whole entry, looked up): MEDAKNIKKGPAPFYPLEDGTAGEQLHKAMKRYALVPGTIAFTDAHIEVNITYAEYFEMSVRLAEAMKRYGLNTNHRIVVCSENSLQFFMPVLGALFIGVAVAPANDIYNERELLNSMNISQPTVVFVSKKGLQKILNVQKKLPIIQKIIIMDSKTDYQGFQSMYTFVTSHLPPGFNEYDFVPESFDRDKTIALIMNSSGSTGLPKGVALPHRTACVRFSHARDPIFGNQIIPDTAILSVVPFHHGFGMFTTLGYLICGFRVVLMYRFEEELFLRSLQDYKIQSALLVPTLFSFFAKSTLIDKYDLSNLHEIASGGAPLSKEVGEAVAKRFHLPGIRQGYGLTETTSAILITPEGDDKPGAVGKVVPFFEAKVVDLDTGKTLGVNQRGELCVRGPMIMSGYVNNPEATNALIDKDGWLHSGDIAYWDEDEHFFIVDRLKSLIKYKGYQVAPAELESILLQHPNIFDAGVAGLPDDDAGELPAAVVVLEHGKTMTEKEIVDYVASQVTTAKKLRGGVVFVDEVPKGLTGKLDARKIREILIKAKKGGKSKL
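Biochemical qHTS of compounds, final roughly 60 µM downward over six points, against 10 nM purified firefly luciferase using Km concentrations of substrates (10 uM D-luciferin, 10 uM ATP) in Tris acetate pH 7.5 buffer; luminescence output.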
Numbers stand for hits; – = inactive; ? = inconclusive; · = no result given; [ ] = another dose, or the depositor's remark. Calls follow the shape of the dose curve; as a rule, active = well fitted curve in the direction sought with a large enough effect; inconclusive = small, poorly fitted or top-dose-only effect, or another doubt; inactive = no such curve, though single readings can be large; an effect the other way counts as inactive or inconclusive.

SMILES | Rab9 promoter act | SMN2 splice enh | NPC1 prom act | ELG1 genotoxic | FLuc counter
O=C(N/N=C/c1ccc2c(c1)OCO2)c1ccccn1 | 0.4µM | 3.5µM | 0.32µM | ? | 2.1µM
O=C(CN(Cc1ccccc1)C(=O)CCC(=O)Nc1ccccn1)NCc1ccc(F)cc1 | – | · | – | – | –
COc1ccc(/C=C/C(=O)c2ccc(C(=O)/C=C/c3ccc(OC)c(OC)c3)cc2)cc1OC | – | · | – | – | –
O=C(CSc1nc2c(c(=O)[nH]1)CN(Cc1ccc(F)cc1)CC2)Nc1cccc(C(F)(F)F)c1 | · | · | · | · | –
CCOC(=O)CSC1=NC(=O)/C(=C/c2ccc(OC)cc2)S1 | – | –[1.84 µM] | – | ? | 13µM
c1ccc2nc(-c3ccc4c(c3)OCO4)ccc2c1 | 0.32µM | 13µM | 0.56µM | 2.6µM | 0.95µM
COc1ccc2nc(NC(=O)CCNC(=O)c3ccco3)sc2c1 | 3.16µM | · | 3.16µM | ? | 12µM
CCN(c1ccc(NC(=O)c2ccc(N3CCCC3=O)cc2)cc1)C(C)C | – | · | – | 6.51µM | ?
Nc1cc(=O)[nH]c(SCC(=O)Nc2ccccc2-c2ccccc2)n1 | – | – | – | – | –
COc1ccc(-c2nc(Cn3c(SCc4ccc(F)cc4)nc4ccncc43)c(C)o2)cc1OC | – | – | – | – | 13µM
Cc1cccc(N=C2NC(=O)/C(=C/c3cccn3C)S2)c1 | – | · | – | – | 12µM
O=C(COc1ccccc1)Nc1ccc(-c2nnc(-c3ccco3)o2)cc1 | 1.12µM | 12.6µM | ? | – | –
COc1ccc(OC)c(S(=O)(=O)N2Cc3ccccc3CC2C(=O)Nc2ccc(C)cc2C)c1 (configuration not stated) | · | – | · | · | –
CNc1ccc(/C=C/C(=O)c2ccc(C)cc2)cc1[N+](=O)[O-] | – | – | – | ? | ?
CCSc1nnc(NC(=O)c2ccc3ccccc3n2)s1 | ? | 14µM | ? | ? | 12µM
CCN(CC)c1ccc(/C=C2\SC(=O)N(C(C)C)C2=O)o1 | – | · | – | – | 19µM
CC(Sc1oc(-c2cccs2)nc1S(=O)(=O)c1ccccc1)c1ccccc1 (configuration not stated) | · | – | · | · | –
Cc1cccc(OCC(=O)NCCCNC(=O)c2ccc(C)nc2)c1 | – | · | – | – | –
CN(Cc1ccccc1)Cc1c(F)cccc1F | – | 1.4µM | – | – | –
CC(C)c1cc(-c2nc(-c3ccc(Br)cc3)no2)n[nH]1 | · | · | · | · | 13.5µM
CCOc1ncccc1C(=O)OCC(=O)c1ccc(Br)s1 | · | · | · | – | ·
CCOc1ccc(-c2nnc(SCC(=O)Nc3ccccc3C(F)(F)F)o2)cc1 | · | · | · | · | –
O=C(NCCC1=CCCCC1)c1cnsn1 | ? | – | – | 16µM | ?
Cc1ccnc(-n2c(C)cc(/C=N/NC(=O)COc3cccc4cccnc34)c2C)c1 | – | · | – | – | 13µM
CC(=O)Nc1ccc(C(=O)OCc2ccccc2Br)cc1 | ? | – | – | – | ?
SMILES | Rab9 promoter act | SMN2 splice enh | NPC1 prom act | ELG1 genotoxic | FLuc counter
Cc1ccc(C(=O)NC(C)c2ccc(-n3ccnc3)cc2)o1 (configuration not stated) | – | · | – | – | –
O=C(CCNC(=O)c1ccccc1Cl)Nc1nc(-c2ccc(F)cc2)cs1 | – | · | – | – | –
O=C1NCCN/C1=C\C(=O)c1ccc(F)cc1 | ? | · | – | – | ?
CCCCn1c(N)c(N(CCOC)C(=O)CN(C)S(=O)(=O)c2ccc(C)cc2)c(=O)[nH]c1=O | – | · | – | – | –
Cc1cccc(-c2[nH]c(C(C)(C)C)nc2-c2ccc3nccnc3c2)n1 | – | · | – | · | ·
CC(=O)Nc1ccc(NC(=O)c2ncoc2-c2ccco2)cc1 | · | · | · | · | 19µM
CCOCCOC(=O)COc1ccc2c(=O)c(Oc3ccc(OC)cc3)coc2c1 | – | · | – | – | –
Cc1ccc(/C=N/NC(=O)c2ccc3nc[nH]c3c2)s1 | – | – | – | – | ?
CCOC(=O)c1c(C)[nH]c(C(=O)Nc2ccc(C)c(Cl)c2)c1C | 4µM | 11µM | 2µM | ? | 2.4µM
C/C(=N\Nc1nccnc1Cl)c1c(F)c(F)c(F)c(F)c1F | – | – | – | – | –
Cc1oncc1-c1csc(-c2ccccc2)n1 | – | – | – | ? | ?
CCOc1ccc(NC(=O)CSc2oc(-c3cccs3)nc2S(=O)(=O)c2ccc(C)cc2)cc1 | · | – | · | · | –
Cc1cc(=O)n2[nH]c(SCc3ccccc3Cl)nc2n1 | – | · | – | – | ?
Fc1ccc(-n2[nH]nnc2=S)cc1N1CCCC1 | – | – | – | – | 23.9µM
COc1ccc(-n2c(C)cc(C(=O)Cn3nnc4ccccc4c3=O)c2C)cc1 | ? | – | – | – | 12µM
c1ccc(OCc2nc(-c3cccs3)no2)cc1 | 3.2µM | ? | 3.5µM | 13µM | 7.6µM
O=C(Nc1cc2c(cc1Cl)OCCCO2)c1ccco1 | 3.5µM | 14µM | 3.5µM | ? | 11µM
CC1=NOC(=O)/C1=C/c1ccc(-c2ccc(Cl)cc2)o1 | – | – | – | – | 8.5µM
CCn1c(SCC(=O)Nc2ccccc2)nc2c([nH]c3ccccc32)c1=O | · | · | · | · | –
Cc1cccnc1NC(=O)c1sc2ccccc2c1Cl | 2.5µM | · | 1.4µM | 3.7µM | 2.7µM
CN(CC(=O)NCc1cccs1)CC(=O)Nc1ccc(F)c(F)c1F | – | · | – | – | –
COc1ccc2nc(SCC(=O)c3ccco3)[nH]c2c1 | 1.8µM | ? | 2.2µM | ? | 5.4µM
CC(=O)c1ccc(NC(=O)c2sc3nc(C)c(C)c(C)c3c2N)cc1 | 0.79µM | · | 0.56µM | 3.7µM | 0.48µM
CC(C)Cc1nnc(NC(=O)CSc2nc(-c3ccccc3)cc(=O)[nH]2)s1 | – | · | – | – | 12µM
CN=c1scc(C)n1/N=C/c1ccc2c(c1)OCO2 | 0.35µM | 4.5µM | 0.71µM | 0.65µM | 1.3µM
SMILES | Rab9 promoter act | SMN2 splice enh | NPC1 prom act | ELG1 genotoxic | FLuc counter
N#Cc1ccsc1NC(=O)COC(=O)c1ccc(Br)o1 | · | · | · | – | ·
O=C(Nc1ccc2c(c1)CCC2)C1COc2ccccc2O1 (configuration not stated) | 2.5µM | 16µM | 4µM | 21µM | 19µM
O=C(CCNC(=O)c1ccccc1Cl)Nc1nc(-c2ccccc2Cl)cs1 | – | – | – | – | 16.9µM
Cc1cc(F)ccc1NC(=O)CCc1c(C)nn(-c2ccc(N3CCCCC3)nn2)c1C | – | · | – | – | ?
NNc1nc(-c2ccccc2)nc2sc3c(c12)CCCC3 | 2.2µM | – | 3.5µM | 1.3µM | 0.54µM
COCCNC(=O)[C@H](C)/C=C(\c1cccnc1)C(NC(=O)OCc1ccccc1)c1ccc(C(=O)OC)cc1 (some centres not stated) | · | – | · | · | ·
CN1CCN(c2ccc(NC(=O)c3ccccc3Br)cc2)CC1 | ? | ? | ? | 14.6µM | ?
CC(=O)c1cccc(NC(=O)c2cc(-c3ccco3)nc3ccccc23)c1 | – | · | – | – | –
O=C(/C=C/c1ccccc1)c1ccc2c(c1)OCCCCO2 | 1.1µM | ? | 1µM | ? | 0.38µM
Cn1nnnc1SCc1cccc(CSc2nnnn2C)n1 | – | – | – | ? | –
Cc1cccc(C(=O)Nc2cccc(C(=O)N/N=C/c3cccc(C)n3)c2)c1 | – | · | – | – | 17µM
COc1cc2c(cc1OC)CN(C(=O)CN1CCN(S(=O)(=O)c3ccc(C)c(C)c3)CC1)CC2 | – | · | – | – | –

Compound activity (PubChem)
